Results reported in PubChem BioAssay (EPA / NIEHS).
Inconclusive results are not listed. Active and inactive are the calls of the source. The calls were made as follows, unless noted: active = hit-call score of the fitted dose curve at least 0.9, where 1 is the maximum; inconclusive = response in the unintended direction; inactive = score below 0.9.

Test: STM_H9_OrnCyssISnorm_ratio: Stemina devTOX quickPredict H9 human embryonic stem cell (hESC)-based Assay for Ornithine (ORN):Cystine (CYSS) Ratio (AID 2283714)
Outline: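 Steps: H9 hESCs in pluripotent state dosed 72h, medium plus compound renewed every 24h; conditioned medium from the final 24h deproteinized in 40% acetonitrile; ORN and CYSS quantified by UPLC-HRMS with C13 spike-ins; ratio relative to vehicle.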
With `CC1=CC(=O)c2ccccc2C1=O` the AC50 was 11.8 µM (active).
With `C=Cc1ccc(O)c(OC)c1` the AC50 was 81 µM (active).
For `CC(C)(C)c1ccc(O)c(O)c1`, the AC50 was 76.2 µM (active).
With `Cn1sccc1=O` the AC50 was 10.8 µM (active).

Test: CEETOX_H295R_MTT_cell_viability: Viability Assessment in the CeeTox HT-H295R MTT Assay (AID 2283718; active = hit-call score of the fitted dose curve at least 0.9, where 1 is the maximum; inactive = score below 0.9)
Outline: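 MTT reduction (0.5 mg/ml, 4 h at 37 C; absorbance at 570 and 650 nm) gave viability as background-corrected percent change versus controls. H295R cells had 48 h forskolin (10 uM) prestimulation, then 48 h chemical exposure at 0.1% DMSO.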
With `CCCCCc1ccc(O)cc1` the outcome was “inactive”.
In the case of `COc1cccc(O)c1`, the outcome is reported as “inactive”.
For `CC(C)(c1ccc(Oc2ccc(N)cc2)cc1)c1ccc(Oc2ccc(N)cc2)cc1`, the outcome was “inactive”.
With `c1cc[nH]c1` the outcome was “inactive”.
With `Cc1cccc2c1ccc1ccccc12` the outcome was “inactive”.
In the case of `CC(C)(C)c1ccc(O)c(O)c1`, the outcome is reported as “inactive”.
With `Oc1cc2ccccc2cc1O` the outcome was “inactive”.
For `Clc1ccc(Nc2nnc(Cc3ccncc3)c3ccccc23)cc1`, the outcome was “inactive”.
For `CCCCCC(C)OC(=O)COc1ccc(Cl)c2cccnc12` (stereo not drawn), the outcome was “inactive”.
With `CC(C)CCOCCC(C)C` the outcome was “inactive”.
With `C/C=C/C(=O)C1=C(C)CCCC1(C)C` the outcome was “inactive”.
With `O=C(NCc1ncc(C(F)(F)F)cc1Cl)c1c(Cl)cccc1Cl` the outcome was “inactive”.

Test: ACEA_AR_antagonist_AUC_viability: ACEA Biosciences xCELLigence Real-Time Cell Analysis on Androgen Receptor Antagonism for Viability (AID 2283776);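 also: 22Rv1 human prostate cancer cells growing on impedance electrode plates; area under impedance growth curve at 80 h after dosing as viability; hits lower the growth signal relative to DMSO meaning cytotoxicity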
Outline: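 22Rv1 prostate cells, continuous dosing up to 100 uM final (0.5% DMSO max), duplicate plates. Growth measured by impedance; AUC at 80 h, loss of signal vs DMSO.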
In the case of `NS(=O)(=O)O`, the outcome is reported as “inactive”.
In the case of `CCc1ccccc1O`, the outcome is reported as “inactive”.
In the case of `Cc1ccc(C)c(S(=O)(=O)O)c1`, the AC50 is reported as 0.221 µM (active).
In the case of `NCCN`, the outcome is reported as “inactive”.
With `O=C(O)c1cccc(C(=O)O)n1` the outcome was “inactive”.
For `c1cnc2c(c1)ccc1cccnc12`, the AC50 was 3.57 µM (active).
With `CCCCc1ccc2ccccc2c1S(=O)(=O)O` the outcome was “inactive”.
For `CCCCCCCCCCCC(=O)O`, the outcome was “inactive”.
In the case of `Cc1ccc(S(=O)(=O)O)cc1`, the outcome is reported as “inactive”.
For `CC(O)COc1ccccc1` (stereo not drawn), the outcome was “inactive”.
In the case of `CC(C)[C@@H]1CC[C@@H](C)C[C@H]1O`, the AC50 is reported as 0.541 µM (active).
In the case of `CCCCCCCCCC=CCC1CC(=O)OC1=O` (stereo not drawn), the outcome is reported as “inactive”.
